Assay outcomes deposited in PubChem by National Center for Advancing Translational Sciences (NCATS).
This is a sample that favours compounds with a hit; in the whole collection about 3.4% have one here.
RGS12 GoLoco inh – qHTS Assay for Inhibitors of RGS12 GoLoco Motif Activity (Red Fluorophore); Gai1:RGS12 GoLoco peptide FP, rhodamine, 10 min; Potency, µM (top dose mostly 61.6 µM), without a hit: at the top dose activity, negative = inhibition, most hits filed as inhibitors; actives 0.44% (n = 230,000); active = well fitted inhibition curve with a large enough effect, not every such curve was filed as active; inactive = no such curve, though single readings can be large or run the other way; note: nearly all actives have a fitted effect of over 30% in size
KDM4E inh – qHTS Assay for Inhibitors of Human Jumonji Domain Containing 2E (JMJD2E) | JMJD2E catalytic domain, FDH-coupled NADH fluorescence (FDH is formaldehyde dehydrogenase) | Potency, µM (top dose mostly 57.1 µM), inactives show at the highest dose activity change, negative = inhibition, hits mostly inhibitors | actives 1.6% (n = 230,000) | AID 2147, 2009; active = well fitted inhibition curve with a large enough effect, not every such curve was filed as active; inconclusive = small, poorly fitted or top-dose-only effect, or another doubt; inactive = no such curve, though single readings can be large or run the other way;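 note: 0% = wells with enzyme and -100% = buffer wells without enzyme; nearly all actives have a fitted effect of over 50% in size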
Target sequence (B2RXH2 1-337 limits assumed): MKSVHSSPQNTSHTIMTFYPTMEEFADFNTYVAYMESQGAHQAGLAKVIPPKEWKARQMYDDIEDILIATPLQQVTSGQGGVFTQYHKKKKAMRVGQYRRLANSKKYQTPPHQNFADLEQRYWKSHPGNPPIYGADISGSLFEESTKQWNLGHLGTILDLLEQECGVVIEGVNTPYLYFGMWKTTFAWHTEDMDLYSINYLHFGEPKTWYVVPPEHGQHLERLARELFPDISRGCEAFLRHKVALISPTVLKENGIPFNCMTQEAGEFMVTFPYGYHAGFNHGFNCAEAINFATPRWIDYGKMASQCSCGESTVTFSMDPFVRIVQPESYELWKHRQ
Tau fluor counter – Counterscreen qHTS for Inhibitors of Tau Fibril Formation, Fluorescence Polarization; actives 0.93% (n = 280,000); Potency, µM (top dose mostly 57.7 µM), for inactives: top-dose activity change, negative = decrease; tau K18 P301L Alexa594 fluorescence, heparin fibrillization; note: nearly all actives have a fitted effect of over 55% in size
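Human tau K18 P301L (15 uM unlabeled, 0.24 uM Alexa 594-labeled) in 100 mM sodium acetate pH 7 with 20 uM heparin, 6 hr at 37 C. ThT 30 uM added, 1 hr ambient; Alexa 594 FP and total fluorescence read at 555/632 nm.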
Tau FP inhib – qHTS for Inhibitors of Tau Fibril Formation, Fluorescence Polarization | K18 P301L tau heparin fibrillization, Alexa594 FP, 6 h | Potency, µM (series often up to 57.7 µM), for the others: top-dose activity, negative = inhibition, actives largely listed as inhibitors | actives 0.39% (n = 280,000) | AID 1468, 2008; note: nearly all actives have a fitted effect of over 55% in size
Target sequence (P10636 561-689 P618L limits assumed): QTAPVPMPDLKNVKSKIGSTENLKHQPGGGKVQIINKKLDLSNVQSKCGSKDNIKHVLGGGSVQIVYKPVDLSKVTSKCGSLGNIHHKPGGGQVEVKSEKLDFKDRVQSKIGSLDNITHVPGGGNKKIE
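Heparin (20 uM) drove fibril formation of recombinant tau K18 P301L, 15 uM unlabeled with 0.24 uM Alexa 594 label, for 6 hr at 37 C in 100 mM sodium acetate pH 7. Fluorescence polarization (555/632 nm) read 1 hr after 30 uM ThT.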
Tau ThT inhib – qHTS for Inhibitors of Tau Fibril Formation, Thioflavin T Binding. Microtubule-associated protein tau (Homo sapiens), P10636. recombinant tau K18 P301L (four-repeat tau fragment), heparin-induced fibrillization, ThT fluorescence. Potency, µM (highest dose often 57.4 µM), without a hit: at the top dose activity, negative = inhibition, actives largely listed as inhibitors. actives 2.1% (n = 270,000). AID 1460, 2008; note: nearly all actives have a fitted effect of over 55% in size
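Aggregation was driven by heparin (20 uM final) acting on recombinant tau […] bearing P301L in 100 mM sodium acetate pH 7; fibrils were detected with Thioflavin T.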
* = called active by the depositor; ? = inconclusive; / = not tested or not shown; ! = a repeat was not active; [ ] = dose if it differs, or a comment. Unless noted, calls come from the whole dose curve; as a rule, active = well fitted curve in the direction sought with a large enough effect; inconclusive = small, poorly fitted or top-dose-only effect, or another doubt; inactive = no such curve, though single readings can be large; an effect the other way counts as inactive or inconclusive. Unless noted, % is set by controls: 0 for no effect and ±100 for the full control effect; potency is the fitted concentration of half-maximal effect.

SMILES | RGS12 GoLoco inh | KDM4E inh | Tau fluor counter | Tau FP inhib | Tau ThT inhib
O=[N+]([O-])c1cc(/C=N/N/C(=N/c2ccccn2)c2ccccn2)ccc1O | 13% | 18µM* | -13% | -11% | ?
CC1CCN(c2nn3c(=O)c(C(=O)NCCc4ccccc4)cnc3s2)CC1 | / | / | -8% | 4% | -6%
Cc1[nH]n(-c2ccccc2)c(=O)c1N=Nc1nccs1 | 12% | ? | -28% | 8% | 13µM*
CC(NC(=O)c1sc2cc([N+](=O)[O-])ccc2c1Cl)C(C)(C)C (stereo not drawn) | / | -29% | -26% | ? | 22µM*
COc1ccc(NC(=O)Nc2nnc(CC(=O)Nc3ccccc3)s2)cc1 | 15% | -3% | -26% | 1% | /
O=C1c2ccccc2-c2onc3ccc(N4CCCC4)c1c23 | -200% | 18µM* | 10µM*[quencher] | 28µM* | 8.9µM*
COc1cc(N2CCCC2)c(OC)cc1/C=C1/NC(=S)NC1=O | 108% | -5% | ? | -6% | 11µM*
CCOC(=O)c1cnc2ccc(Br)cc2c1NCCN1CCOCC1 | / | / | -3% | 0% | -6%
COc1ccc(C(=O)Oc2ccc(/C=N/NC(=O)c3ccccc3OC)cc2[N+](=O)[O-])cc1 | 2% | 1% | -8% | -14% | ?
COc1cc(OC)c(NS(=O)(=O)c2c(C)nc3sc(C)cn3c2=O)cc1Cl | / | / | -14% | -10% | -1%
COc1cccc(/C=C2/SC(=S)N(CC(=O)Nc3nnc(C)s3)C2=O)c1 | 15% | 7% | ? | ? | 1.3µM*
CCN(CC)S(=O)(=O)c1ccc2nc(NC(=O)c3cncc(Br)c3)sc2c1 | / | / | -23% | -3% | 6%
Nc1ccc(N)c(C(=O)O)c1 | 16µM* | -6% | ? | ? | 14µM*
Cc1ccc(F)cc1NC(=O)Nc1cc(C(C)(C)C)nn1C | 3% | -3% | -27% | 5% | -5%
O=C(/C=C/c1ccc(Br)cc1)NC(=O)c1ccccc1O | 8% | -23% | -20% | 11% | ?
CCOc1cc(C(=O)Nc2cccc(-c3nc4ccccc4o3)c2)cc(OCC)c1OCC | / | / | -9% | -16% | -1%
CCOC(=O)c1c(C)oc2c1c(C=NCCC(=O)O)c(O)c1ccccc12 | -10% | -19% | 3% | 6% | 3%
CC(C)C(=O)N1CCN(c2ccc(NC(=O)c3ccc([N+](=O)[O-])o3)cc2)CC1 | 16% | ? | ? | -6% | 5µM*
COc1ccc(-n2c(C)nc3sc4c(c3c2=O)CCCC4)cc1 | 8% | 7% | -7% | -5% | -6%
O=C(CNC(=O)c1ccccc1)NC1(C(=O)NC2CCCC2)CCCCC1 | / | -2% | 2.8µM*[quencher] | ? | -11%
N#Cc1cccc(NC(=O)COC(=O)c2ccccc2Sc2ccccc2C#N)c1 | / | 7% | ? | 16µM* | 14%
COc1cc(-c2nc3ccc(Cl)cn3c2Nc2ccc3c(c2)OCO3)ccc1O | / | / | 14µM*[quencher] | 11% | ?
N#C/C(=C\c1ccc(N2CCOCC2)o1)c1ccccc1 | 7.1µM* | ? | ? | ? | 14µM*
Oc1ccccc1C(Nc1nccs1)c1ccc2cccnc2c1O (stereo not drawn) | 0% | ? | ? | -3% | 20µM*
Cn1c(=O)c(NC2CCCCC2)c2c3c(cccc31)C(=O)c1ccccc1-2 | 0.79µM* | -6% | ? | -1% | -15%
SMILES | RGS12 GoLoco inh | KDM4E inh | Tau fluor counter | Tau FP inhib | Tau ThT inhib
O=[N+]([O-])c1ccc(N/N=C/c2ccc(O)c(O)c2O)c(S(=O)(=O)N2CCOCC2)c1 | 88% | 7.9µM* | ? | 10µM* | 4µM*
COC(=O)C(N)Cc1ccc(O)cc1 (stereo not drawn) | 1% | 1% | -4% | 4% | -2%
COc1ccc(CCNC2=C(Cl)C(=O)N(CCc3ccc(OC)c(OC)c3)C2=O)cc1OC | 1% | -15% | 0% | -5% | -7%
Fc1cccc(NC(=S)NNc2c3ccccc3nc3ccccc23)c1 | 63% | ? | 11µM*[quencher] | -17% | 7.9µM*
COc1ccc2oc(=O)cc(CN3CCN(c4ccccc4F)CC3)c2c1 | / | / | 6% | -1% | 9%
CC(=O)C1=C(O)C(=O)N(CCCN2CCOCC2)C1c1ccccc1[N+](=O)[O-] (stereo not drawn) | -14% | ? | ? | ? | 25µM*
S=C(NCc1cccs1)Nc1cc(Cl)cc(Cl)c1 | 10% | -7% | ? | 18µM* | -2%
CCOc1ccc(/C=N/n2cc(-c3ccccc3)[nH]c2=S)cc1 | 8% | ? | -22% | -5% | ?
Cc1ccc(C2=NC(c3ccccc3)=Nc3ccc(Cl)cc3N2)cc1 | / | / | ? | -11% | ?
C/C(=N\OCc1nc2ccccc2c(=O)n1/N=C/c1cc(C)cc([N+](=O)[O-])c1O)c1ccccc1 | 18% | 14µM* | ? | -2% | 4µM*
CCCCN1C(=O)/C(=C/C=C2\SCCN2C)SC1=S | 58% | -10% | ? | ? | 14µM*
COc1cccc(NC(=O)Cn2c(=O)n(-c3ccccc3)c(=O)c3ccc(C(=O)NCc4ccc5c(c4)OCO5)cc32)c1 | / | / | -29% | 32µM* | 15%
CN(C)c1ccc(N=Nc2ccccc2C(=O)OCC(=O)N2CCCCCC2)cc1 | 6% | 4% | -21% | 13% | 8.9µM*
CCc1ccccc1NC(=O)N1CCN(c2cc(-c3noc(C)n3)ccc2C)CC1 | / | / | -15% | -5% | -8%
COc1cc(C2C(=O)N(C3CCCCCC3)CC(=O)N2Cc2ccccc2)ccc1OC(C)C (stereo not drawn) | / | / | -6% | -2% | -9%
CCOC(=O)c1ccc(NC(=O)c2ccc(=O)n(Cc3cccc(C)c3)c2)cc1 | / | / | ? | ? | -11%
C/C(=N\NC1=NCCN1)c1ccc(Cl)cc1 | 3% | -8% | -6% | -2% | 1%
CCOC(=O)c1cnc2ccc(C)cc2c1Nc1ccc(N2CCOCC2)cc1 | -10% | -5% | ? | ? | 28µM*
O=C(NCCCN1CCN(c2ccccc2F)CC1)c1sc2ncccc2c1-n1cccc1 | / | / | -7% | 1% | -1%
COc1ccc(/C=C/c2nc(N)nc(-c3ccccc3O)n2)cc1OC | 6% | -19% | ? | 20µM* | ?
CCCN1C(=O)/C(=C\C=C2/C=CN(CC)c3ccccc32)SC1=S | 34% | -6% | -7% | 16% | -9%
Cc1cc(Br)ccc1-n1[nH]c(C)c(C=Nc2cccc3nsnc23)c1=O | 16% | -15% | ? | ? | 14µM*
